Entries with a potency or affinity are not part of this list.
These compounds were tested against Broad substrate specificity ATP-binding cassette transporter ABCG2 (Homo sapiens) (UniProt Q9UNQ0) (assay: inhibition of BCRP-mediated JC-1 efflux – Ig-MXP3 cells, flow cytometry, set 2, dose response (AID 504566)). Conditions: series mostly up to 50 µM; inhibition: at the top concentration;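 active means combined score above 52, rewarding potency beyond a set limit and curve height beyond a set limit; inactive means the rest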.
Broad substrate specificity ATP-binding cassette transporter ABCG2 (Homo sapiens), sequence (Q9UNQ0 whole entry, looked up): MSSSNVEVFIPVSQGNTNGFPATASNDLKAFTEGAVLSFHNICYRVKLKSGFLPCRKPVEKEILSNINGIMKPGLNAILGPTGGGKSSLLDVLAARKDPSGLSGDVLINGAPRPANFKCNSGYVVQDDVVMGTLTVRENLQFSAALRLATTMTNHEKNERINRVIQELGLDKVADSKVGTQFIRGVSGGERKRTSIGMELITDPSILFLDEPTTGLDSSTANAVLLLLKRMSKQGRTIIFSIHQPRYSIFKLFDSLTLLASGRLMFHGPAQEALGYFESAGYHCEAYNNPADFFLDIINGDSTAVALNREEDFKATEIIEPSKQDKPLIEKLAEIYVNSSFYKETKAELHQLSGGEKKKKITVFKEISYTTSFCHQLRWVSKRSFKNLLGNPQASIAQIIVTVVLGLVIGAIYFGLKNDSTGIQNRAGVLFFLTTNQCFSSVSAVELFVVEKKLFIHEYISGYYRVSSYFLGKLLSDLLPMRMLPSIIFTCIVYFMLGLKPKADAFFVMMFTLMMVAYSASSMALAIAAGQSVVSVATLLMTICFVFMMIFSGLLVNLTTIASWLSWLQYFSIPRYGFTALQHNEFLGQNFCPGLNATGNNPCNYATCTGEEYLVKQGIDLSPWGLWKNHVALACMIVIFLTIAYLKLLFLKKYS

inhibition, inactive:
O=S(=O)(c1ccccc1)N1CCN(c2cc(-c3ccccc3)nc3cc(-c4cccc(Cl)c4)nn23)CC1 3.59%, CC(=O)N1CCN(c2c(C)c(C)nc3cc(-c4ccc(Cl)cc4)nn23)CC1 79.4%, Cc1nc2cc(-c3cccs3)nn2c(N2CCN(C(=O)c3ccco3)CC2)c1C 38.8%

— PubChem BioAssay AID504566 (NMMLSC, 2011)
